# Legend:
# Conditions in all cases: concentration: 1 μM, replicates: in singlicate; n = 1
# PIK4CB = system: T1, PIK4CB
# T1 construct: gene PI4KB
# PIKFYVE = system: PIKFYVE
# PIM1 = system: PIM1
# PIM2 = system: PIM2
# PIM3 = system: PIM3
# PIP5K1A = system: PIP5K1A
# PIP5K1C = system: PIP5K1C
# PIP5K2B = system: PIP5K2B
# PIP5K2C = system: T2, PIP5K2C
# T2 construct: gene PIP4K2C
# PKAC-alpha = system: T3, PKAC-alpha
# T3 construct: gene PRKACA
# 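Also: KINOMEscan kinase panel screen.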
Structure (SMILES),%Inh (PIK4CB) [%],%Inh (PIKFYVE) [%],%Inh (PIM1) [%],%Inh (PIM2) [%],%Inh (PIM3) [%],%Inh (PIP5K1A) [%],%Inh (PIP5K1C) [%],%Inh (PIP5K2B) [%],%Inh (PIP5K2C) [%],%Inh (PKAC-alpha) [%]
COc1ccc(Nc2nccc(-c3ccc(NC(=O)c4cc5cc(F)ccc5[nH]4)cc3)n2)cc1 [GSK1229496],0,0,0,0,0,37,54,17,41,0
COc1ccc(Nc2nccc(N3CCC(NC(=O)C(C)c4ccc(Cl)cc4)C3)n2)cc1 (stereo not drawn) [GSK1379735],0,0,0,0,35,8,52,18,25,0
COc1ccc2cc(-c3nc(-c4ccccc4C(C)C)[nH]c3-c3ccncc3)ccc2c1 [SB-660566],0,0,15,0,0,18,0,38,0,0
CN1c2ccc(-c3ccc(C(N)=O)cc3)cc2-c2[nH]ncc2S1(=O)=O,0,4,9,0,13,0,81,6,64,13
Cc1ccc(-c2nc(Nc3ccncc3)c3ccccc3n2)s1 [GSK189015],5,63,17,0,12,0,22,14,1,21
CCCCc1nn2ncccc2c1-c1ccnc(NC2CC2)n1 [GW684374],35,0,0,0,0,0,36,0,75,0
Fc1ccc(-c2nc[nH]c2-c2ccncc2)cc1 [SB-217360],0,32,19,0,11,19,0,0,2,25
Cc1ccccc1-c1cc(-c2c[nH]nc2-c2ccccn2)ccn1 [GW680061],0,0,0,0,0,12,39,15,28,0
O=C(Nc1n[nH]c2cc(-c3ccsc3)ccc12)C1CC1 [SB-732932],27,0,18,0,11,61,3,52,3,0
COC(=O)c1cccc(NC(=O)NC2CCN(c3ccnc(Nc4ccc(F)cc4)n3)C2)c1 (stereo not drawn) [GSK1379725],6,0,30,0,0,0,14,9,0,0
COc1cc2ncnc(Nc3cccc(Br)c3)c2cc1OC.Cl [GI230329],0,32,21,0,14,0,79,14,52,0
NS(=O)(=O)c1cccc(N/C=C2\C(=O)Nc3ccc(S(=O)(=O)Cc4c(Cl)cccc4Cl)cc32)c1 [GSK398099],87,0,0,0,0,0,0,0,1,0
CSc1ccc(-c2nc3n(c2-c2ccncc2)CCC3)cc1 [SKF-105561],24,11,0,0,1,37,0,21,0,5
Cc1ccccc1Cn1ccn2c(=O)cc(N3CCOCC3)nc12 [GSK2269905],9,0,17,0,0,0,11,12,10,0
Cn1cncc1-c1cc2c(Nc3ccc(OCc4ccccc4)cc3)ncnc2cn1 [GW281179],0,18,0,0,0,0,23,0,26,0
O=c1cc(N2CCOCC2)nc2n(Cc3cccc(Cl)c3Cl)c3ccccc3n12 [GSK2299009],0,0,0,0,0,0,17,0,0,0
CS(=O)(=O)Cc1ccc(Nc2nccc(-c3c(-c4cccc(NC(=O)C5CCCCC5)c4)nn4ncccc34)n2)cc1 [GSK350559],45,2,12,10,17,0,100,12,83,31

Structure (SMILES),%Inh (PIK4CB) [%],%Inh (PIKFYVE) [%],%Inh (PIM1) [%],%Inh (PIM2) [%],%Inh (PIM3) [%],%Inh (PIP5K1A) [%],%Inh (PIP5K1C) [%],%Inh (PIP5K2B) [%],%Inh (PIP5K2C) [%],%Inh (PKAC-alpha) [%]
CNCc1ccc2nc(NC(=O)c3ccc(C(C)(C)C)cc3)cn2c1,19,0,0,9,23,0,17,11,30,0
Cc1ccc(NC(=O)Nc2ccc(Cl)c(C(F)(F)F)c2)cc1-c1ccc(C(=O)Nc2ccncc2)cc1 [GSK1398470],0,0,23,1,21,0,23,0,8,15
COc1ccc(Nc2nccc(N3CCC(NC(=O)c4cc5ccccc5s4)C3)n2)cc1 (stereo not drawn) [GSK1379738],19,0,25,0,21,0,40,13,47,0
COC(=O)C(Cc1ccccc1)NC(=O)NC1CCN(c2ccnc(Nc3ccc(F)cc3)n2)C1 (stereo not drawn) [GSK1379714],7,22,0,0,0,45,35,30,36,0
Fc1ccc(-c2nn3cccc(F)c3c2-c2ccncc2)cc1 [GW475620],0,28,0,0,0,0,28,19,0,11
CCc1ccc(-c2ccc3c(c2)-c2n[nH]cc2S(=O)(=O)N3C)cc1,0,100,0,0,18,0,45,0,16,0
Nc1cccc(-c2ccc3c(N)n[nH]c3c2)n1 [GSK2192730],30,0,26,0,13,39,0,4,0,0
O=c1cc(N2CCOCC2)nc2n(Cc3ccccc3F)ccn12 [GSK2297428],0,0,0,0,0,6,31,19,0,0
Nc1nccc(-c2c(-c3ccc(F)cc3)ncn2C2CCN(Cc3ccccc3)CC2)n1 [SB-219980],25,6,0,0,0,0,15,0,82,2
O=C(Nc1n[nH]c2nc(-c3cccs3)c(Br)cc12)C1CC1 [SB-735297],12,2,0,0,0,15,0,0,0,0
Cc1c(Cn2c(C)c(C)n3c(=O)cc(N4CCOCC4)nc23)cccc1C(F)(F)F [GSK2328680],0,0,1,0,0,9,44,20,7,0
Cc1cnc(N)c(/C=C/c2cncc(C(=O)NCCc3ccc(Cl)cc3Cl)c2)c1.Cl [GSK190937],0,0,12,0,0,39,35,21,47,
Cn1cnc2c(N)ncnc21 [SKF-97623],10,44,5,0,0,30,0,14,33,0
Fc1ccc(-c2nc3n(c2-c2ccncc2)CCS3)cc1 [GI98581],0,0,0,0,0,33,47,0,12,33
FC(F)(F)c1ccccc1-c1cc(-c2c[nH]nc2-c2ccccn2)ccn1 [GW679396],0,0,0,0,0,5,32,15,0,0
CS(=O)(=O)CCNCc1nc(-c2ccc3ncnc(Nc4ccc5c(cnn5Cc5ccccc5)c4)c3c2)cs1.Cl.Cl [GW569716],59,0,21,0,0,46,58,19,41,0
COc1ccc(Nc2nccc(N3CCC(NC(=O)C(C)c4ccc(Cl)cc4)CC3)n2)cc1 (stereo not drawn) [GSK1379812],11,0,0,0,2,0,29,63,9,17

# Source: PMC5540273 (PLoS ONE, 2017)
